# Source: PubChem BioAssay
# ELG1 DNA repair: qHTS screen for small molecules that inhibit ELG1-dependent DNA repair in human embryonic kidney (HEK293T) cells expressing luciferase-tagged ELG1; HEK293T ELG1-luciferase reporter, luminescence, 16 h; DNA damage induced by 5-fluorouridine; 330,000 tested, 2.3% active; Potency, µM (top dose mostly 46.1 µM), for inactives: top-dose activity change, negative = inhibition, actives largely listed as inhibitors; note: % is set by controls: 0 for no effect and ±100 for the full control effect; nearly all actives have a fitted effect of over 55% in size
#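 Cells (2,000 per well) received 5-fluorouridine plus test compound or DMSO and were incubated 16 hr at 37 °C, 5% CO2. Luciferase activity was read by luminescence 30 min after ONE-Glo addition; signal suppression marked inhibition of damage-induced ELG1 function.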
# NPC1 prom act: qHTS Assay for NPC1 Promoter Activators. Huh7 NPC1 promoter luciferase reporter, 24 h. Potency, µM (highest dose often 9.22 µM), inactives show at the top dose activation, hits mostly activators. 320,000 tested, 2.4% active; note: % of control where 0% means no effect; nearly all actives have a fitted effect of over 60% in size
#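 Quantitative HTS used a cell-based reporter: Huh7 cells stably bearing the NPC1 promoter upstream of luciferase were treated with compounds for 24 h, and promoter activation was read as luminescence.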
# FLuc modulator: qHTS profiling assay for firefly luciferase inhibitor/activator using purifed enzyme and Km concentrations of substrates (counterscreen for miR-21 project). Luciferin 4-monooxygenase (Photinus pyralis), P08659. purified FLuc, Km substrates, luminescence inhibition. Potency, µM (series often up to 57.5 µM), inactives show top-dose activity change, negative = inhibition, actives largely listed as inhibitors. 360,000 tested, 6.9% active. AID 588342, 2011;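 note: plate controls were vehicle for no effect and reference inhibitor for full effect; nearly all actives have a fitted effect of over 55% in size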
# Target sequence (P08659 whole entry, looked up): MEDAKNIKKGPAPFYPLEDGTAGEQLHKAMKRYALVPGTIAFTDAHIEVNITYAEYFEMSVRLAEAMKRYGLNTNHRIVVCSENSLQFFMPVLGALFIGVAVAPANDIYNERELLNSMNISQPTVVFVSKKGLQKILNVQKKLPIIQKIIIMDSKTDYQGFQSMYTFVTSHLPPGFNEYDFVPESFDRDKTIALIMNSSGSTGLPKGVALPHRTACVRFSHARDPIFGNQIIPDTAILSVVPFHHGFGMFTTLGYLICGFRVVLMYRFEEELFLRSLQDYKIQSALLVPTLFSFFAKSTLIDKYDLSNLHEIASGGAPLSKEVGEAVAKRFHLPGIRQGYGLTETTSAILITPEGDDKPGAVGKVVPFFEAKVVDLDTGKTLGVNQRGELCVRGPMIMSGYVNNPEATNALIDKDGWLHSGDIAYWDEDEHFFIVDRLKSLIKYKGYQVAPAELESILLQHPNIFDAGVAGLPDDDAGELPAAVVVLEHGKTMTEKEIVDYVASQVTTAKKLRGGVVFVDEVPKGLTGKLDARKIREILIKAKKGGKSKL
#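 Purified P. pyralis luciferase (10nM final) with 10uM D-luciferin and 10uM ATP (Km levels) in 50mM Tris acetate pH 7.5, 10mM Mg acetate, 0.01% Tween-20, 0.05% BSA; qHTS 6-point titration, ~60 µM downward; luminescence read.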
# Rab9 promoter act: qHTS Assay for Rab9 Promoter Activators; Potency, µM (top dose mostly 9.22 µM), inactives show top-dose activation, negative = inhibition, most hits filed as activators; AID 485297, 2010; 320,000 tested, 2.8% active; Huh7 Rab9 promoter-luciferase reporter, luminescence, 24 h; note: % of control where 0% means no effect; nearly all actives have a fitted effect of over 60% in size
#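 Luciferase signal after 10 min detection reagent at ambient indicates Rab9 promoter upregulation; stably transfected Huh7 cells were treated 24 h with compound in DMSO at 37 °C, 5% CO2.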
# SMN2 splice up: qHTS Assay for Enhancers of SMN2 Splice Variant Expression. 210,000 tested, 2.8% active. AID 1458, 2008. HEK293 SMN2-luciferase splicing reporter, luminescence, 30-36 h. Potency, µM (doses to about 46.1 µM), without a hit: at the highest dose activity change, positive = activation, usual class: activators; note: % of control where 0% means no effect; nearly all actives have a fitted effect of over 55% in size
#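 HEK293 cells carry an SMN2 […]–luciferase reporter in which exon 7 inclusion puts luciferase in frame. Cells were plated 10-12 h before compound addition, then incubated 30-36 h at 37C. ONE-Glo luminescence was read; sodium butyrate at 4.5 mM final served as control.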
# ELG1 genotoxic: qHTS screen for small molecules that induce genotoxicity in human embryonic kidney (HEK293T) cells expressing luciferase-tagged ELG1 | 330,000 tested, 1.3% active | Potency, µM (titrated, usually from 46 µM), without a hit: top-dose activity change, positive = activation, hits mostly activators | HEK293T ELG1-luciferase reporter, luminescence, 16 h; note: % of control where 0% means no effect; nearly all actives have a fitted effect of over 60% in size
#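 Screening used a luciferase reporter fused to human ELG1 in HEK293T cells. Luminescence was read on a CCD plate imager after 16 hr exposure and 30 min ONE-Glo incubation.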
# * hit, by the source's call; ? = inconclusive; / = not tested or not shown; [ ] = remark or other dose. The list is not random: actives were taken first. Their share in the collection is about 9.3%. Calls come from the whole dose curve; as a rule, active = well fitted curve in the direction sought with a large enough effect; inconclusive = small, poorly fitted or top-dose-only effect, or another doubt; inactive = no such curve, though single readings can be large; an effect the other way counts as inactive or inconclusive. Potency is the fitted concentration of half-maximal effect.
SMILES,ELG1 DNA repair,NPC1 prom act,FLuc modulator,Rab9 promoter act,SMN2 splice up,ELG1 genotoxic
C[C@H](Cc1ccccc1)Nc1ncnc2c1ncn2[C@@H]1O[C@H](CO)[C@@H](O)[C@H]1O,?,-2%,-3%,13%,10%,13µM*
Cc1cccc(N(CC(=O)NC2CCCC2)C(=O)c2cc3cc4cccc(C)c4nc3s2)c1C,18µM*,1%,-1%,-5%,-19%,-4%
COc1ccc(NC(=O)N2CCCC3(CCNCC3)C2)cc1,/,/,/,/,3%,/
COc1ccccc1-c1nc2c(c(SCc3ccc(F)cc3Cl)n1)Cc1c(CO)cnc(C)c1O2,/,/,-4%,/,/,/
c1cncc(CSc2ccc(-c3ccc4c(c3)OCO4)nn2)c1,?,3.2µM*,17µM*,2.8µM*,1%,17%
CCCCCCOC(=O)c1ccc(N)cc1,?,?,11µM*,?,/,?
C/C(=N/OC(=O)C1CC12CCC2)c1ccc(Br)cc1 (centres undefined),-1%,-1%,6.7µM*,2%,15%,-4%
Cc1cc(C(=O)NC2CCCCC2)c(C)o1,?,7%,-12%,0%,/,3%
CSc1cccc(NS(=O)(=O)c2ccc3c(c2)CCN3C(C)=O)c1,?,-27%,3%,-29%,/,-1%
Cc1ccc(NC(=O)NC2CCCCC2)cc1Cl,?,3.2µM*,?,?,13µM*,3.7µM*
O=C1C(=Cc2ccco2)C(=O)c2ccccc21,?,8%,13µM*,1%,8%,2%
COc1ccccc1C(=O)NCC(=O)OCC(=O)N1CC(C)OC(C)C1 (centres undefined),21%,-1%,-3%,-1%,/,0%
Nc1nc2ccc(-c3nc4ccccc4o3)cc2s1,?,1.1µM*,1.3µM*,0.63µM*,7.9µM*,?
O=C(Nc1ccccc1)c1cc2c(=O)c3ccccc3oc2nc1C(F)(F)F,1%,-4%,3%,-2%,-19%,-3%
CC1CCN(c2nc3nonc3nc2Nc2ccc(F)cc2)CC1,?,0%,-2%,?,-36%,-7%
COc1ccc(/C=C(/CC(=O)Nc2ccccc2)c2nc3ccccc3s2)cc1,?,13%,21µM*,27%,-22%,9%
COC(=O)c1cc(C)nc(Sc2ccccc2N)n1,11%,-2%,12µM*,8%,/,-4%
N#Cc1cc(Nc2c(N)nc[nH]c2=O)c([N+](=O)[O-])cc1C#N,-3%,0%,0%,4%,/,-1%
CCCn1ccc2c(OCC(=O)Nc3ccc(C(F)(F)F)cc3)cccc2c1=O,/,/,-1%,/,/,/
O=C(COC(=O)c1cnccn1)c1ccc(C2CCCCC2)cc1,8%,-1%,2.4µM*,2%,/,0%
CCOC(=O)c1c(NC(=O)CSc2cn(CCNC(=O)c3ccc(OC)cc3)c3ccccc23)sc2c1CCC2,/,/,-11%,/,-3%,/
CCCCNC(=S)N(C)/N=C/c1ccc(OCC(=O)Nc2ccc(OC)cc2)c(OC)c1,10µM*,-4%,0%,0%,-21%,-11%
O=C(NNC(=O)c1cccc(C(F)(F)F)c1)c1ccncc1,7%,1%,-11%,-4%,/,2%
N#CCCSc1ccccc1NC(=O)c1cc(=O)c2ccccc2o1,-14%,3%,-7%,13%,/,-7%
Cc1ccc2c(c1)cc1c(=O)n(Cc3cccc(Cl)c3)nc(C)n12,/,/,1%,/,-7%,/
SMILES,ELG1 DNA repair,NPC1 prom act,FLuc modulator,Rab9 promoter act,SMN2 splice up,ELG1 genotoxic
COc1ccccc1C(=O)NNC(=S)NC(=O)c1sc2ccccc2c1Cl,?,-8%,-13%,-7%,-1%[1.84 µM],2%
CCCCOC(=O)c1ccc(NC(=O)c2c(OC)cccc2OC)cc1,2%,-7%,-9%,-3%,-14%,0%
COc1ccc(CNC(=O)c2cc3cc(S(=O)(=O)N4CCCCC4)ccc3n2C)c(OC)c1,/,/,3%,/,/,/
O=C1C(=O)c2ccc(-c3ccccc3)cc2-c2ccccc21,9.2µM*,-42%,3%,-38%,-99%,-13%
C/C(=N\NC(=O)C1CC1)c1ccc2c(c1)OCCO2,?,9%,-12%,-32%,54%,15%
CCN(CC)c1ccc(/C=N/Nc2cccc(C)c2)c(O)c1,?,16%,?,1%,?,14%
CCOc1ccc(C(=O)CCC(=O)N2CCN(c3ccc(O)cc3)CC2)cc1,3%,/,/,/,/,2%
Cn1c(=NC(=O)COc2ccccc2)sc2cccc(F)c21,?,3.5µM*,?,1.8µM*,/,?
COc1ccc(OC)c(NC(=O)c2cc3sccc3n2C)c1,2%,19%,12µM*,20%,-1%,1%
COc1ccccc1/C=C/C=N/NC(=O)c1ccncc1,4%,0%,?,0%,9%,1%
NC(=O)CC(NC(=O)c1ccc(Br)cc1)c1ccc(N2CCCCCCC2)c([N+](=O)[O-])c1 (centres undefined),-16%,-8%,2%,-10%,/,-3%
Cc1c(C(=O)N2CCN(S(=O)(=O)c3cccs3)CC2)oc2ccc(F)cc12,5.2µM*,/,/,/,/,-4%
COc1c(-c2ccccc2)oc2c(ccc3occc32)c1=O,?,-2%,0%,-1%,/,0%
COc1ccc2nc(N3C(=O)CC(C(C)c4ccccc4)C3=O)sc2c1 (centres undefined),8%,0%,21µM*,0%,/,-1%
CCCCOC(=O)c1ccc(N)cc1,?,21%,?,15%,28%,?
Cc1cccc(CNC(=O)c2ccc(Cn3c(SCc4ccccc4)nc4cccnc43)cc2)c1,/,/,9.5µM*,/,/,/
Cn1cnnc1SCC(=O)NCCc1ccc(Cl)cc1Cl,6%,-4%,-4%,11%,-2%,1%
COC(=O)c1c(C)n(-c2ccc(OC)cc2)c2ccc(O)cc12,?,-1%,0%,-4%,4.5µM*,-25%
CC(=O)c1ccc(NC(=O)Cn2c(=O)nc(-c3ccccc3)c3cc(Cl)ccc32)cc1,/,/,-8%,/,/,/
COc1ccc2nc(NC(=O)C3COc4ccccc4O3)sc2c1 (centres undefined),?,1.6µM*,3µM*,3.2µM*,13µM*,?
Cc1ccc(C(=O)NCC2CCCO2)cc1S(=O)(=O)N1CCCCC1 (centres undefined),2%,-1%,-1%,-41%,/,0%
C=Cc1ccc(Cn2c(C(=O)O)c(CNCc3ccccc3)c3ccc(C)cc32)cc1,/,/,-11%,/,/,/
